Measured values: ChEMBL document CHEMBL3988442, “University of Dundee, Small-Polar-MMV Screening Library” (2021)
The whole screen tested about 48,000 compounds, of which about 13,000 (27%) showed an effect of 50% or more. Some of the results follow.

Test system: Wolbachia pipientis
Experiment: Anti-Wolbachia Cell-Based Screen
Type: functional
Set-up: scale not given: in the data most compounds retested in dose-response had high values
Settings: 5 µM

Structure (SMILES)	Percent Effect [%]
CN1CCN2C(=O)N(C3CCCCC3)C[C@H]2C1	-7.779
COc1cccc(OCC(=O)N2CCCSCC2CN2CCOCC2)c1 (stereo unspecified)	8.311
CCCc1nnc2sc(C3CCN(CC)CC3)nn12	103.4
Cc1cc(C)nc(N2CCCC2c2cccnc2)n1 (stereo unspecified)	-35.57
Cc1nc(CC(=O)N2CCN(CCOc3ccccc3)CC2)cs1	-7.543
O=C(O)C(F)(F)F.c1cncc(N2CCO[C@H]3CN(CC4CCOC4)C[C@H]32)c1 (stereo partly specified)	94.42
Cc1ccc(N2C[C@@H]3OCCN(CC4CC4)[C@@H]3C2)nn1.O=C(O)C(F)(F)F	101.4
COc1ccc(C(=O)C2CCCN(Cc3ccc(C)o3)C2)c(OC)c1 (stereo unspecified)	-6.752
Cl.FC(F)CNc1cnc(C2CCNCC2)cn1	73.95
O=C(O)C(F)(F)F.O=C(O)C(F)(F)F.c1cnc(N2CCO[C@H]3CN(CC4CCOCC4)C[C@H]32)nc1	110.6
O=C(O)C(F)(F)F.c1cnc(N2CCO[C@H]3CN(Cc4csnn4)C[C@H]32)nc1	-24.49
CC(C)(C)CN1CCCC2(CCN(C(=O)c3ccc(O)nc3)C2)C1 (stereo unspecified)	-6.955
CN1C(Cn2cccn2)C[C@@H]2CN(Cc3ccccn3)CC[C@@H]21.O=C(O)C(F)(F)F.O=C(O)C(F)(F)F.O=C(O)C(F)(F)F.O=C(O)C(F)(F)F (stereo partly specified)	100.1
Cc1nc(N2C[C@H]3CC[C@@H](C2)N3)nc2cc(S(C)(=O)=O)ccc12	4.923
Cc1ccc2c(n1)N(CC1CC1)CCN(S(=O)(=O)C1CC1)C2.O=C(O)C(F)(F)F	2.676
O=C(O)C(F)(F)F.O=C(O)C(F)(F)F.O=C(O)C(F)(F)F.c1cc(CN2CCN3C[C@H](Oc4cncnc4)C[C@H]3C2)ccn1	106.9
Cc1nc(O)cc(CNC(=O)CC[C@@H]2CCCN3CCCC[C@H]23)n1	-12.46
CC(C)[C@@H]1CN(C(=O)C2(c3ccccc3)CCN(C)CC2)C[C@H]1C(=O)O	1.772
NCC1(c2cccc(C(F)(F)F)c2)CCCCC1	-7.297
COc1cccc(Cn2cc(C3=CCN(CCO)CC3)cn2)c1	104.2
COCCN1CC=C(c2cccc(OC)c2)CC1	-4.022
Nc1cnc(-c2cccc3c2CCNC3)cn1	7.253
CC(C)c1cc(N2CCC3(CCN(C)C3)C2)ncn1 (stereo unspecified)	-5.942
CN(C)c1ncc2c(n1)C1(CCN(CC3CC3)C1)COC2.O=C(O)C(F)(F)F (stereo unspecified)	-11.31
O=C(O)C(F)(F)F.O=C(O)C(F)(F)F.c1ccc(CO[C@@H]2C[C@H]3CN(c4ncccn4)CCN3C2)nc1	-5.237
O=C(O)C(F)(F)F.O=C(O)C(F)(F)F.c1cc(CO[C@H]2CC[C@H]3[C@H]2OCCN3Cc2nccs2)ccn1	124.9
